Measurements as given in PubChem BioAssay AID504339 (National Center for Advancing Translational Sciences (NCATS), 2011).
The whole screen tested about 390,000 compounds, of which about 17,000 (4.4%) were called active. Another 8% or so got no clear call; they are omitted. The sample as a whole holds a higher share of actives than the screen did. Unmarked numbers belong to inactive results. Calls come from the whole dose curve; as a rule, active = well fitted inhibition curve with a large enough effect; inconclusive = small, poorly fitted or top-dose-only effect; inactive = no such curve, though single readings can be large or run the other way.

The molecules below were run against Lysine-specific demethylase 4A (Homo sapiens) (UniProt O75164) (assay: qHTS Assay for Inhibitors of JMJD2A-Tudor Domain). Conditions: AlphaScreen JMJD2A-Tudor / H3K4me3 peptide binding; series mostly up to 114 µM; activity change, negative = inhibition: at the top concentration.
% is set by controls: 0 for no effect and ±100 for the full control effect; potency is the fitted concentration of half-maximal effect.
Note: nearly all actives have a fitted effect of over 50% in size.

Lysine-specific demethylase 4A (Homo sapiens), sequence (O75164 whole entry, looked up, the tested form may be a part): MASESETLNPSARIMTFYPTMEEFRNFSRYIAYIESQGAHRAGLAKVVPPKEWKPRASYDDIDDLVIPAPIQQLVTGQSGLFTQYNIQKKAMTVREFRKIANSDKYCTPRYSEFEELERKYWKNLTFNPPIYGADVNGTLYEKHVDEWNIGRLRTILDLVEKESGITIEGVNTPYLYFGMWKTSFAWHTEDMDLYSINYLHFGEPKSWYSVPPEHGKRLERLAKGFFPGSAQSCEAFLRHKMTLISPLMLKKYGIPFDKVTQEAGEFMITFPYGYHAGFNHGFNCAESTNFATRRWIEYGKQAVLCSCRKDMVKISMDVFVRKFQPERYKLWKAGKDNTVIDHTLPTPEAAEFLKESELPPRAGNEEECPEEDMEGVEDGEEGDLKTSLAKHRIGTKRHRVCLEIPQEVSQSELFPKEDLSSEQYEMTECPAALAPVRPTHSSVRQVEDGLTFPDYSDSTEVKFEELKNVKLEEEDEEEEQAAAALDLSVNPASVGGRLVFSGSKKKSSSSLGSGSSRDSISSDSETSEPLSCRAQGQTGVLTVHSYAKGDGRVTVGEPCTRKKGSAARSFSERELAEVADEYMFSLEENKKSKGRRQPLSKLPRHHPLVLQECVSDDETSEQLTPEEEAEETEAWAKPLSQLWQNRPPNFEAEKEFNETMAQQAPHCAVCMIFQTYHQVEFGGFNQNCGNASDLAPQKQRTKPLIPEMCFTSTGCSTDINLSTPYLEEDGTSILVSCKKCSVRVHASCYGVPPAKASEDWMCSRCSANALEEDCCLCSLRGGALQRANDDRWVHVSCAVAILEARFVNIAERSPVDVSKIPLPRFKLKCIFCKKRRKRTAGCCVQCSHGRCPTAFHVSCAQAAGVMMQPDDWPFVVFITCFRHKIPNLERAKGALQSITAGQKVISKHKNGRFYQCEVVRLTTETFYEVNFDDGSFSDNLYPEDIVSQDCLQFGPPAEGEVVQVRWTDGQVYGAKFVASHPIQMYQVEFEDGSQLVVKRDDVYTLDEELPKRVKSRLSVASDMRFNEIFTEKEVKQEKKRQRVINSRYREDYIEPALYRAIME

Row | Compound | activity change, negative = inhibition | Potency
1 | COc1cc(/C=C/C(=O)OCC(=O)c2ccccc2)cc(OC)c1OC | -8.47% | 
2 | Cc1ccc(NC(=O)C2CCN(S(=O)(=O)c3cc(-c4noc(C)n4)ccc3C)CC2)c(C)c1 | -6.67% | 
3 | COc1cc(OC)c2c(C)cc(=O)oc2c1C(CCN1CCCCC1)c1ccc(N(C)C)cc1 (stereo not given) |  | 39.8 µM (active)
4 | OC[C@@H]1O[C@H](n2cnc3c(SCc4ccccc4)ncnc32)[C@H](O)[C@H]1O | -6.38% | 
5 | CN(Cc1cncn1C)c1ncnc2ccc(-c3ccc4c(c3)OCO4)cc12 | -32.6% | 
6 | CCc1cc2c(cc(C(=O)OC)n2Cc2nc(-c3ccc(C)cc3)oc2C)s1 | -12.4% | 
7 | COc1ccccc1-n1c(-c2cc(-c3ccco3)[nH]n2)n[nH]c1=S |  | 15.8 µM (active)
8 | O=C(O)C1OC(C(=O)O)C2C1C(F)(F)C2(F)F (stereo not given) |  | 28.2 µM (active)
9 | CCN(C(=O)COC(=O)c1sccc1C)c1c(N)n(Cc2ccccc2)c(=O)[nH]c1=O | -9.29% | 
10 | Cc1cc(C)cc(C(=O)NC2C(=O)N3C(C(=O)O)=C(CSc4nnc(C)s4)CSC23)c1 (stereo not given) |  | 79.4 µM (active)
11 | COc1ccc(N2C(=O)CSC23C(=O)N(Cc2cccc(F)c2)c2ccccc23)cc1Cl (stereo not given) | -12.4% | 
12 | Cc1ccc(NC(=O)C2CCCN2C(=O)OCc2ccccc2)cc1C (stereo not given) | -3.78% | 
13 | COC(=O)c1sc2ncccc2c1-n1c(C)ccc1C | -14.4% | 
14 | Cc1cc(/C=N/NC(N)=O)c(C)n1C1CCCCC1 | -26.2% | 
15 | COc1ccc(NCc2nnc(SCc3ccccc3)n2-c2ccc(OC)cc2)cc1 |  | 50.1 µM (active)
16 | O=C(CCc1nc(CN2CCN(S(=O)(=O)c3ccc(Br)cc3)CC2)no1)N1CCCCC1 | -15.9% | 
17 | CCC(=O)N1N=C(c2ccc(OC)cc2)CC1c1cn(-c2ccccc2)nc1-c1cccs1 (stereo not given) | -8.58% | 
18 | Cc1cccc(NC(=O)N2CCN(C)c3ncccc32)c1C | -19.5% | 
19 | COc1cc(OC)c2c(c1C(CCN1CCCCC1)c1ccc(N(C)C)cc1)OC(=O)CC2c1ccc(N(C)C)cc1 (stereo not given) |  | 35.5 µM (active)
20 | COc1ccc(N2C(=O)CC(Sc3n[nH]c(-c4ccc(C)cc4)n3)C2=O)cc1 (stereo not given) |  | 2 µM (active)
21 | O=C(Nc1ccc(-n2ccnc2P(=O)(O)c2ccccc2)cc1)c1ccccc1Br |  | 8.91 µM (active)
22 | Cc1cccc(NC(=S)NCCc2ccc(Cl)cc2)c1C | -20.7% | 
23 | O=C(CCS(=O)(=O)c1ccccc1)N(Cc1cccnc1)c1nc2c(F)cccc2s1 | -11% | 
24 | Cc1cc(N2CCN(c3cccc(C(F)(F)F)c3)CC2)n2nc(-c3ccccc3)nc2n1 | -27% | 
25 | COc1ccccc1C(=O)N1CCN=C1SCc1cccnc1 | 0.331% | 

Row | Compound | activity change, negative = inhibition | Potency
26 | COc1ccccc1CNC(=O)c1ccc(CS(=O)c2ccccc2Cl)o1 (stereo not given) | 8.79% | 
27 | CCOc1cc(C2C(C(=O)Nc3ccc(OC)cc3)=C(C)Nc3nc(SC)nn32)ccc1O (stereo not given) | -9.9% | 
28 | COc1cccc(CNC(=O)C2CCN(S(=O)(=O)c3ccc4c(ccn4C)c3)CC2)c1 | -20.1% | 
29 | CCOc1cc(/C=N/NC(=O)c2cccc(S(=O)(=O)N3CCOCC3)c2)ccc1OCC(=O)N(C)C | -1.7% | 
30 | O=C(Cc1ccccc1)N/N=C/c1ccc(Cl)cc1Cl | -6.47% | 
31 | Cc1cccc(NC(=O)CSc2nnc(CNC(=O)c3cccc(C)c3)n2-c2ccccc2)c1 | -19.5% | 
32 | COc1ccccc1CNC(=O)c1ccc(CS(=O)(=O)c2ccccc2)o1 | -7.86% | 
33 | CCc1ccc(OCC(=O)N(Cc2ccccc2)C2CCS(=O)(=O)C2)cc1 (stereo not given) | -8.83% | 
34 | COc1cccc2cc(-c3cc(=O)oc4cc(C)c(O)cc34)oc12 | -21.7% | 
35 | CCn1c(CN2CCC(C)CC2)nc2cc(NC(=O)c3ccccc3[N+](=O)[O-])ccc21 | -18.9% | 
36 | CC1CN(C(=O)N2CCC(C(=O)NCc3ccco3)CC2)c2cc(Cl)ccc2O1 (stereo not given) | -20.1% | 
37 | CCN(c1ccccc1)S(=O)(=O)c1cc(C(=O)NCc2ccccn2)ccc1C | -17.2% | 
38 | Cc1ccc2onc(CC(=O)N3CCN(c4ccc(Cl)cc4)CC3)c2c1 | -19.7% | 
39 | CCN(C(=O)COC(=O)c1ccccc1O)c1cccc2ccccc12 | 5.48% | 
40 | CCOC(=O)C1Nc2ccc(C(F)(F)F)cc2C2C=CCC12 (stereo not given) |  | 50.1 µM (active)
41 | Cc1ccc(NC(=O)CCN2C(=O)c3ccccc3C2=O)cc1C | -6.38% | 
42 | CCN(C(=O)Cn1c(=O)nc(-c2ccccc2)c2cc(Cl)ccc21)c1cccc(C)c1 | -7.95% | 
43 | CCc1ccccc1NC(=O)Cc1ccc(NC(=O)N2CCCCc3ccccc32)cc1 | -15% | 
44 | CC1CCCN(c2cc3c(cc2F)c(=O)c(S(=O)(=O)c2cccc(Cl)c2)cn3Cc2ccccc2)C1 (stereo not given) | -8.25% | 
45 | O=C(CSc1nc(Nc2ccc(F)c(F)c2)c2ccccc2n1)c1ccc(Cl)cc1 | -15.7% | 
46 | Cc1ccc(-n2nnnc2CNC(=O)c2ccccc2C)cc1C | -3.85% | 
47 | C=CCc1ccc(OCC(O)CN2CCN(Cc3ccccc3)CC2)c(OC)c1 (stereo not given) | -8.7% | 
48 | Cc1ccccc1Nc1nc(N)nc(CSc2nnc3ccccn23)n1 | -1.03% | 
49 | Cc1ccc(C)c(Cn2c(C)c(CNCc3ccc(F)cc3)c(C(=O)O)c2C)c1 | -25.5% | 
50 | CCOc1ccc(-c2nonc2NC(=O)c2oc3ccc(CC)cc3c2C)cc1 | -12.6% | 
